Here are results for 1 sequence from paper PMC7862700, “An all-to-all approach to the identification of sequence-specific readers for epigenetic DNA modifications on cytosine”.

What all share (assay): DAPPL (digital affinity profiling via proximity ligation, sequencing); 10 mM Tris-HCl pH 7.5, 50 mM NaCl, 1 mM DTT, 4% glycerol, room temperature, 30 min; GST-TFs on glutathione beads, 16-mer random dsDNA library, 0.1% formaldehyde crosslink after washing; high values mean tight binding
The target of one test is T1, FEV (Homo sapiens, UniProt Q99581 1-238).
T1 sequence: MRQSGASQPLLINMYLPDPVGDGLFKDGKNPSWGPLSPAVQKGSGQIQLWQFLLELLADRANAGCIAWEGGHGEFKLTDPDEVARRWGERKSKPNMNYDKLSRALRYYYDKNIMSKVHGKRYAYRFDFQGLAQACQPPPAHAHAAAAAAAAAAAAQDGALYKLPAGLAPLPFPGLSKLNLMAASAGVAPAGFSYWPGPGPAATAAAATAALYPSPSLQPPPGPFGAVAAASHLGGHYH
The note with it: protein: recombinant; tags: N-terminal GST; dsDNA, one strand shown. In a few lines: (§1)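 After expression in yeast as GST fusions, human transcription factors were bound to glutathione beads, DNA-barcoded and mixed with a tag-only sample. The pools were incubated with 200 nmole of a 16-mer random double-stranded DNA library in Tris/NaCl/DTT/glycerol buffer (30 min, room temperature), washed and crosslinked with 0.1% formaldehyde. Proximity ligation with BsaI/T4 ligase ran for 1 h at 37 °C, before PCR amplification and sequencing on an Illumina NextSeq500. Binding signal is a hexamer's read frequency for a factor divided by its frequency for the tag-only sample.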

For a further test, the target named is ETV5 (Homo sapiens, UniProt P41161 1-510). The note with it: protein: recombinant; tags: N-terminal GST; dsDNA, one strand shown. In a few lines:
as §1

The next test addresses HSF1 (Homo sapiens, UniProt Q00613 1-529). Particulars: protein: recombinant; tags: N-terminal GST; chain copies: 3; dsDNA, one strand shown. In short, it runs like this: as §1
The next test concerns the target T2, SPIC (Homo sapiens, UniProt Q8N5J4 1-248).
T2 sequence: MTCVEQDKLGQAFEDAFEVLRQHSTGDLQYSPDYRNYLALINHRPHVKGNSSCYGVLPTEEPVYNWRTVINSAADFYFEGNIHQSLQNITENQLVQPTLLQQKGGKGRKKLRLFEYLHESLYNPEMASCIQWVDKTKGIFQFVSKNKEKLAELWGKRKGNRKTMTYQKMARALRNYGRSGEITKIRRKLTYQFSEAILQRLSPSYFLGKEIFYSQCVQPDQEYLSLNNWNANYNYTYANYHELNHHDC
The note with it: protein: recombinant; tags: N-terminal GST; dsDNA, one strand shown. In a few lines: as §1

In the next test the target is ELF4 (Homo sapiens, UniProt Q99607 1-663). Particulars: protein: recombinant; tags: N-terminal GST; dsDNA, one strand shown. In a few lines: as §1
ELF4, sequence (Q99607 whole entry): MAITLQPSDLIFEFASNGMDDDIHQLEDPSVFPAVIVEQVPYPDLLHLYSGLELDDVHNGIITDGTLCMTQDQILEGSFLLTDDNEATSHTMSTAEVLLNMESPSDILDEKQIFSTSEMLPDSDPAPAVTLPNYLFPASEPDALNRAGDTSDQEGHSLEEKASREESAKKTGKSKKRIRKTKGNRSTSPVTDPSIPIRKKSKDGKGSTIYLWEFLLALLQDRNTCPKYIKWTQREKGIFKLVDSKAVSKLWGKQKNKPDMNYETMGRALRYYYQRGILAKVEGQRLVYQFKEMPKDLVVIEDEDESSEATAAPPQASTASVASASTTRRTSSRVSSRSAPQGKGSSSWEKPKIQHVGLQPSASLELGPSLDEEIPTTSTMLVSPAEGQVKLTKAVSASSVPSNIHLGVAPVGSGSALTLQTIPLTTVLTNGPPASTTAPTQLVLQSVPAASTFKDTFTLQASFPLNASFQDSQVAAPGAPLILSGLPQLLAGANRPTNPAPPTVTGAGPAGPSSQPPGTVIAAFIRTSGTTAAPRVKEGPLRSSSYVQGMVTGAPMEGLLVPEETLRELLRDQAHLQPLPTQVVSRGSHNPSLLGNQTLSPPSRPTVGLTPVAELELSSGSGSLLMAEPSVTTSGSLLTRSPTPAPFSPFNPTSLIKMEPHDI
The target of the next test is T3, ELK4 (Homo sapiens, UniProt P28324-2 1-405).
T3 sequence: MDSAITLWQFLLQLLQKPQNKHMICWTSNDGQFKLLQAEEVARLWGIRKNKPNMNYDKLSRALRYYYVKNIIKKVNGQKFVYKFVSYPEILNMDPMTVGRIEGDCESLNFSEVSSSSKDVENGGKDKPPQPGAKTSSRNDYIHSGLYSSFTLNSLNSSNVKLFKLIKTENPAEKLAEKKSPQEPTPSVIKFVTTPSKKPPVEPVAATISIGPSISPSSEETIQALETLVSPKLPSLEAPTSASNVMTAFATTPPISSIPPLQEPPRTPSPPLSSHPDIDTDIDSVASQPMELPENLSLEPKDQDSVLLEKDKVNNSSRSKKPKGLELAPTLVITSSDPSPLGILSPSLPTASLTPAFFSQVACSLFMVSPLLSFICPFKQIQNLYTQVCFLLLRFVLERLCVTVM
Particulars: protein: recombinant; tags: N-terminal GST; dsDNA, one strand shown. In a few lines:
as §1

For the next test, the target named is T4, ETV2 (Homo sapiens, UniProt O00321 1-342).
T4 sequence: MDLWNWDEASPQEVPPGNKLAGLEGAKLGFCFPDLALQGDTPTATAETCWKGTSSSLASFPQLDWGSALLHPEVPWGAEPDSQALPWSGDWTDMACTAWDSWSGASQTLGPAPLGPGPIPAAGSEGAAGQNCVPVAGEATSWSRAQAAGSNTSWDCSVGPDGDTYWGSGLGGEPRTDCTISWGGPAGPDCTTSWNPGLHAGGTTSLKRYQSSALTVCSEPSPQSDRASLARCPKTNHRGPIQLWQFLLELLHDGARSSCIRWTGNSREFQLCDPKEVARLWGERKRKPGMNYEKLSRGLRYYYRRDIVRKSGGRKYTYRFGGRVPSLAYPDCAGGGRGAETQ
The note with it: protein: recombinant; tags: N-terminal GST; dsDNA, one strand shown. In short, it runs like this:
as §1

The next test addresses T5, ELF3 (Homo sapiens, UniProt P78545 1-371).
T5 sequence: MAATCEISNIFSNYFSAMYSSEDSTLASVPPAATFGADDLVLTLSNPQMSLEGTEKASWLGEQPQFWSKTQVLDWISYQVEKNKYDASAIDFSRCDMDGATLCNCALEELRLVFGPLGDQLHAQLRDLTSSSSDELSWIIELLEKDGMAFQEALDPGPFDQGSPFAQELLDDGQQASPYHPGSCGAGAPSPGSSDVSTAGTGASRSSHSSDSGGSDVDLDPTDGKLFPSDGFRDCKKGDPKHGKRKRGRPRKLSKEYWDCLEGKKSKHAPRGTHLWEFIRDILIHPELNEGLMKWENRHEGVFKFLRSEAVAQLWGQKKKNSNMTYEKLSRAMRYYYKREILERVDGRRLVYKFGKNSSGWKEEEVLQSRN
The note with it: protein: recombinant; tags: N-terminal GST; dsDNA, one strand shown. In a few lines: as §1

For a further test, the target named is CRX (Homo sapiens, UniProt O43186 1-299). The note with it: protein: recombinant; tags: N-terminal GST; dsDNA, one strand shown. In a few lines:
as §1

A further test has as its target ETV1 (Homo sapiens, UniProt P50549 1-477). The note with it: protein: recombinant; tags: N-terminal GST; dsDNA, one strand shown. In a few lines:
as §1

For another test, the target named is T6, ERF (Homo sapiens, UniProt P50548 1-548).
T6 sequence: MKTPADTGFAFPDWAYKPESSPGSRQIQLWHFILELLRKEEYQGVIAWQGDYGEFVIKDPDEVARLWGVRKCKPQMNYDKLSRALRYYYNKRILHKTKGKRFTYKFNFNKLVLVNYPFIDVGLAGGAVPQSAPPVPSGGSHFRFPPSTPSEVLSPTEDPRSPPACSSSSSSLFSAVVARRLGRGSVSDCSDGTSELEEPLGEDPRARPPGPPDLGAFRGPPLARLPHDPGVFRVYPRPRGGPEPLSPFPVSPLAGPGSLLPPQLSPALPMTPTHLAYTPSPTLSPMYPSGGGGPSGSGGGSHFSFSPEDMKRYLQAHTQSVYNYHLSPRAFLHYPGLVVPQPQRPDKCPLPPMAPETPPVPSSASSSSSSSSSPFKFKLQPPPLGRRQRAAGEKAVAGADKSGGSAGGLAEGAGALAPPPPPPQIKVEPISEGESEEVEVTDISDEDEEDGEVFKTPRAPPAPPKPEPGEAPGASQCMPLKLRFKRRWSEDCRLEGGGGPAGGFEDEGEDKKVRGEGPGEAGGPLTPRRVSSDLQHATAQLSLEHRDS
Particulars: protein: recombinant; tags: N-terminal GST; dsDNA, one strand shown. In short, it runs like this: as §1

Another test deals with T7, ETV3L (Homo sapiens, UniProt Q6ZN32 1-361).
T7 sequence: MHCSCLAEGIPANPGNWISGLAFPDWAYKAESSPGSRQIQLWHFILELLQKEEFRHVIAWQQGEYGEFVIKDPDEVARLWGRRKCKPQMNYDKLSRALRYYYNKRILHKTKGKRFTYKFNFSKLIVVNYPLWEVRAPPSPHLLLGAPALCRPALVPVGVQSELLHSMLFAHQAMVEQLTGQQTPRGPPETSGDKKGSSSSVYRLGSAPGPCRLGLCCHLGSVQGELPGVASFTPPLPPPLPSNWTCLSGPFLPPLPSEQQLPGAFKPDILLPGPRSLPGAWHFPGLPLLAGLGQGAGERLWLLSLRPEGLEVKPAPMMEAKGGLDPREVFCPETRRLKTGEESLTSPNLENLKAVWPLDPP
The note with it: protein: recombinant; tags: N-terminal GST; dsDNA, one strand shown. In a few lines:
as §1

The next test has as its target T8, ETS2 (Homo sapiens, UniProt P15036 1-469).
T8 sequence: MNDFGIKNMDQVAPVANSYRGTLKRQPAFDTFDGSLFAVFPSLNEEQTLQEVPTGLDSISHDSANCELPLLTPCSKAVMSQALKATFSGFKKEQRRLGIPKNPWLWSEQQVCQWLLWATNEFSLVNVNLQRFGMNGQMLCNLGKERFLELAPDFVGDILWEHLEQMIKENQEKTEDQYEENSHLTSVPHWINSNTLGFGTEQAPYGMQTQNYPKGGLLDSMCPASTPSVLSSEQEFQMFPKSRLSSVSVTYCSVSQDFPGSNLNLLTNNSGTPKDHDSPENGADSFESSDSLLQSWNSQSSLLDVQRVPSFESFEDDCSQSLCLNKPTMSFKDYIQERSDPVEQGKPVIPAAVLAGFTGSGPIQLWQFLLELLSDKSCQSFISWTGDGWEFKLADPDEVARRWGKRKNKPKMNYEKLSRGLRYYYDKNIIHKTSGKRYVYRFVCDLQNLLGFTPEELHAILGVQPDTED
Particulars: protein: recombinant; tags: N-terminal GST; dsDNA, one strand shown. In a few lines: as §1

Another test deals with T9, SPDEF (Homo sapiens, UniProt O95238 1-335).
T9 sequence: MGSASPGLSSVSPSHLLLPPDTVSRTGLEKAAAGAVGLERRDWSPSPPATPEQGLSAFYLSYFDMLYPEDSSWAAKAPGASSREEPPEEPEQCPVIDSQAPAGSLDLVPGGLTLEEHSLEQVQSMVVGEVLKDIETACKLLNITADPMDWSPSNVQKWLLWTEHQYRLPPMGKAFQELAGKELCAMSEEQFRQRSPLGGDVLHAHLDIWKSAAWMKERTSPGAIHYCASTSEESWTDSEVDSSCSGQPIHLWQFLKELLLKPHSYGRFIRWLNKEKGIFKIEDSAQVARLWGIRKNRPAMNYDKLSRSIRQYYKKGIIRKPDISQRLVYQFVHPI
Particulars: protein: recombinant; tags: N-terminal GST; dsDNA, one strand shown. In short, it runs like this:
as §1

A further test has as its target T10, ETV7 (Homo sapiens, UniProt Q9Y603 1-341).
T10 sequence: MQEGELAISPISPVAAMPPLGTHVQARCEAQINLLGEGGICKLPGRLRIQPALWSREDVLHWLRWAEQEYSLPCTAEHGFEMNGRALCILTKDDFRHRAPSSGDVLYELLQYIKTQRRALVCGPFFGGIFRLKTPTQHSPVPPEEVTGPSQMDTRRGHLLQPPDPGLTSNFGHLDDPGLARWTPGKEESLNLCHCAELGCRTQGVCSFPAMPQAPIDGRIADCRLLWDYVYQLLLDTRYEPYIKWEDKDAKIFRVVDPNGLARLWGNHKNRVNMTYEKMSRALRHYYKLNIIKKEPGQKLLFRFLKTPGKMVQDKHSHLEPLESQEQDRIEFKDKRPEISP
Particulars: protein: recombinant; tags: N-terminal GST; dsDNA, one strand shown. In a few lines: as §1

Another test deals with T11, ELF5 (Homo sapiens, UniProt Q9UKW6-2 1-255).
T11 sequence: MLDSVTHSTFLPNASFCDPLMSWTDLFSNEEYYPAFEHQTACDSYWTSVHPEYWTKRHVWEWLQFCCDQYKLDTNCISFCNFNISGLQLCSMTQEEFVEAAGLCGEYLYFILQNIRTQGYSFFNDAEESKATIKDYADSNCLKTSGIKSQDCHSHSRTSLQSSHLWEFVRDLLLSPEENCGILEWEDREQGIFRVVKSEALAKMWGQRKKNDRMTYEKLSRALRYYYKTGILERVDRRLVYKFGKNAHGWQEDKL
The note with it: protein: recombinant; tags: N-terminal GST; dsDNA, one strand shown. In short, it runs like this: as §1

The target in another test is T12, ETV3 (Homo sapiens, UniProt P41162-2 1-143).
T12 sequence: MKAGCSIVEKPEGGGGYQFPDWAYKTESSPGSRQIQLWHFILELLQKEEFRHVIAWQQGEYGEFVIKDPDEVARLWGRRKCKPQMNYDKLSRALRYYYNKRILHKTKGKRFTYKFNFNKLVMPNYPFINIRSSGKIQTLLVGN
Particulars: protein: recombinant; tags: N-terminal GST; dsDNA, one strand shown. In short, it runs like this: as §1

A further test concerns the target ETV6 (Homo sapiens, UniProt P41212 1-452). Particulars: protein: recombinant; tags: N-terminal GST; dsDNA, one strand shown. In short, it runs like this: as §1

CRX, sequence (O43186 whole entry): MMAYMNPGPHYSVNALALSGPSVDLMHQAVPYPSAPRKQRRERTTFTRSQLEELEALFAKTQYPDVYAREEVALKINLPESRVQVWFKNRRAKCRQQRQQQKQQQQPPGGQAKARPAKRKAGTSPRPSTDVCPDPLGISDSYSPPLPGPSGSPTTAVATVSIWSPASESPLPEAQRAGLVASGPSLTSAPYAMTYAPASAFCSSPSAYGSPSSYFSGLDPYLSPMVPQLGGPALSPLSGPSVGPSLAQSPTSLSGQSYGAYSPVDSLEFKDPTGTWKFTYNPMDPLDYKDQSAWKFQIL
ETV5, sequence (P41161 whole entry): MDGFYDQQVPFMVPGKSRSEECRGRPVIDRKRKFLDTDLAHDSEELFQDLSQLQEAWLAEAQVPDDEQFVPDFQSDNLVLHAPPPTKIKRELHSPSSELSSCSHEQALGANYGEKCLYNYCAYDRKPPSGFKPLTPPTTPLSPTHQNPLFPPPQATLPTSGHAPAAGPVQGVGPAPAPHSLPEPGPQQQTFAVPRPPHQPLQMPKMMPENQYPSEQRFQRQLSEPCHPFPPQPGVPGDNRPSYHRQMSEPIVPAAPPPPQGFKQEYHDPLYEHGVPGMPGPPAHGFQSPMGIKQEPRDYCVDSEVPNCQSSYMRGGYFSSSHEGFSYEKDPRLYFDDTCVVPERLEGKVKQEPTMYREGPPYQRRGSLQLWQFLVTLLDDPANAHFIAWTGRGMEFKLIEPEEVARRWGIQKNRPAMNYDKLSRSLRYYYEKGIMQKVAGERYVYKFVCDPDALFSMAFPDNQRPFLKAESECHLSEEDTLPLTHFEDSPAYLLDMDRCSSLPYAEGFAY
ETV1, sequence (P50549 whole entry): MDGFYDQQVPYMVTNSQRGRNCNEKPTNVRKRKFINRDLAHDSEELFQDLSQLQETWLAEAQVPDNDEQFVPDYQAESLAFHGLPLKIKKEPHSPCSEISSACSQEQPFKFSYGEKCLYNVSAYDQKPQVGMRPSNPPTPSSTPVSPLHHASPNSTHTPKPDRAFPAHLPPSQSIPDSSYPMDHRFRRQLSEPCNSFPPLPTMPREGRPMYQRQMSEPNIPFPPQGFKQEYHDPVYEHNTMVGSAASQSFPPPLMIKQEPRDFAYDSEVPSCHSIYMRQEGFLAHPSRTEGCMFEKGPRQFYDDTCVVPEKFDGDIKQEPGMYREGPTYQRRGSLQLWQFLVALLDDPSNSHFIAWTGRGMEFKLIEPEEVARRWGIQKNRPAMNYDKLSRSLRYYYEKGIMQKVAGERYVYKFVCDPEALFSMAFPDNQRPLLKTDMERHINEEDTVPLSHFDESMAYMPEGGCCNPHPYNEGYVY
ETV6, sequence (P41212 whole entry): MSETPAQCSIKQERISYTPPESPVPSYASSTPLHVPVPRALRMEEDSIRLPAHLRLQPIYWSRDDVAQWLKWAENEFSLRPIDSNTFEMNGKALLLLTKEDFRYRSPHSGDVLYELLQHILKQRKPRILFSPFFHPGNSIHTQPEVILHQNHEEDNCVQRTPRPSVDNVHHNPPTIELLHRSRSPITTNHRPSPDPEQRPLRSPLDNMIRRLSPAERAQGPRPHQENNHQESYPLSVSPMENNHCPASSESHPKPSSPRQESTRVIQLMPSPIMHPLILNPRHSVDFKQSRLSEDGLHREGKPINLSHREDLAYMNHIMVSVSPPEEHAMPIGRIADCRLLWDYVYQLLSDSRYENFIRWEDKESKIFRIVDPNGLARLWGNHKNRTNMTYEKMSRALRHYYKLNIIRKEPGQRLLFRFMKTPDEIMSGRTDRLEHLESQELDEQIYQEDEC
HSF1, sequence (Q00613 whole entry): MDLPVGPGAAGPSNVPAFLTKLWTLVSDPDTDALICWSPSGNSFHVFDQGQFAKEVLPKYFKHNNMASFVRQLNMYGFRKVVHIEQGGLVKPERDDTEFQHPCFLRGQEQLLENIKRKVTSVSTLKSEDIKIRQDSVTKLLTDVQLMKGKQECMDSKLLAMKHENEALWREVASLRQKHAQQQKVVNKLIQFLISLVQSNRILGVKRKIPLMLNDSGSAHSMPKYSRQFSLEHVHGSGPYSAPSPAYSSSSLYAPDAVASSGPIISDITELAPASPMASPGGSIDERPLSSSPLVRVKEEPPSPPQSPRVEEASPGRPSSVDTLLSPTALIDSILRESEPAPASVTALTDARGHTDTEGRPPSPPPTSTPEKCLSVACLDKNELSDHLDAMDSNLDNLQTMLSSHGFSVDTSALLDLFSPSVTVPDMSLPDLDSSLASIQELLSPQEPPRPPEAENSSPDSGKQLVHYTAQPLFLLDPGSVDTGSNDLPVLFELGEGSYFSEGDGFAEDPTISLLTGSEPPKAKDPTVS

With CTCCCG, the binding signal with FEV was 1.61 fold enrichment (6-mer frequency, TF over GST control); in the test with ETV5, 1.59 fold enrichment (6-mer frequency, TF over GST control); with HSF1, 1.5 fold enrichment (6-mer frequency, TF over GST control); in the test with SPIC it was 1.77 fold enrichment (6-mer frequency, TF over GST control); in the test with ELF4 it was 1.68 fold enrichment (6-mer frequency, TF over GST control); in the test with ELK4, 1.46 fold enrichment (6-mer frequency, TF over GST control). Besides, the binding signal with ETV2 is 1.25 fold enrichment (6-mer frequency, TF over GST control); with ELF3, 1.69 fold enrichment (6-mer frequency, TF over GST control); with CRX it was 1.27 fold enrichment (6-mer frequency, TF over GST control); with ETV1, 1.5 fold enrichment (6-mer frequency, TF over GST control); in the test with ERF it was 1.42 fold enrichment (6-mer frequency, TF over GST control); in the test with ETV3L it was 1.43 fold enrichment (6-mer frequency, TF over GST control). Moreover, the binding signal with ETS2 is 1.52 fold enrichment (6-mer frequency, TF over GST control); with SPDEF, 1.65 fold enrichment (6-mer frequency, TF over GST control); in the test with ETV7, 1.73 fold enrichment (6-mer frequency, TF over GST control); with ELF5, 1.74 fold enrichment (6-mer frequency, TF over GST control); with ETV3 it was 1.53 fold enrichment (6-mer frequency, TF over GST control); with ETV6, 1.57 fold enrichment (6-mer frequency, TF over GST control).
